Measurements taken from ChEMBL document CHEMBL3988442, “University of Dundee, Small-Polar-MMV Screening Library” (2021).
The whole screen tested about 48,000 compounds, of which about 13,000 (27%) showed an effect of 50% or more. The list shows a part of the results.

The compounds below were run on Wolbachia pipientis (assay: Anti-Wolbachia Cell-Based Screen). Conditions: 5 µM.
Format: functional
Parameters: scale not given: in the data most compounds retested in dose-response had high values

In order of rising “Percent Effect” value:
1. CSc1ccc(NCC(=O)NCC2CC2)cc1F  -20.57%
2. CC(C)c1nnc(CNCC2CCCN2c2cccnn2)o1 (stereo unspecified)  -19.57%
3. CCc1cc(=O)[nH]c2nnc(SCC(=O)OC)n12  -19.07%
4. O=C(CSc1ccc2c(c1)OCCO2)NS(=O)(=O)c1cc(F)ccc1F  -16.91%
5. CN(C)Cc1cnc2n1CCN(C(=O)Cc1cccc(F)c1)CC2.O=C(O)C(F)(F)F  -14.88%
6. c1ccc2nc(NCC3(N4CCOCC4)CCSC3)cnc2c1 (stereo unspecified)  -14.05%
7. O=C(NCc1cnc2n1CCN(Cc1nccs1)C2)c1ccno1.O=C(O)C(F)(F)F  -12.49%
8. Cc1ccc(OCC(O)Cn2ncc3cnn(C)c(=O)c32)cc1 (stereo unspecified)  -11.22%
9. CC(C)Cc1ncc2c(n1)CN(c1cc(N3CCCC3)nc(N)n1)C2  -10.3%
10. Cc1nc(CNCC2CCCN2c2cccnn2)oc1C (stereo unspecified)  -10.17%
11. CS(=O)(=O)c1cccc(S(=O)(=O)NC(=O)c2cscn2)c1  -9.351%
12. Cc1noc(C)c1CN1CCc2ncc(CN(C)C)n2CC1.O=C(O)C(F)(F)F.O=C(O)C(F)(F)F  -8.609%
13. CN1CCc2ncc(CNC(=O)c3cccn3C)n2CC1.O=C(O)C(F)(F)F  -7.758%
14. COc1cc(C)nc(N2CCN(C(=O)CCn3cc(C)cn3)CC2)n1  -7.08%
15. Cc1ccc(CN2CCc3c(CN(C)C)n[nH]c3C2)s1.O=C(O)C(F)(F)F.O=C(O)C(F)(F)F  -7.014%
16. COc1cccc([C@@H]2CN(C3CCCC3)C[C@H]2C(=O)O)c1  -6.459%
17. CN(Cc1nnc(C2CC2)n1C)C(=O)c1ccnc(OC2CCC2)c1  -6.34%
18. CN(C)Cc1cnc2n1CCN(C(=O)Cc1ccc(F)cc1)CC2.O=C(O)C(F)(F)F  -6.028%
19. CC(O)CN1CCN(Cc2cccc(C#N)c2)CC1 (stereo unspecified)  -5.978%
20. CCn1cnc2c(c(Br)nn2C)c1=O  -4.609%
21. CC(C)c1ccn(C2(C(=O)O)CCN(c3ccncc3F)CC2)n1  -3.994%
22. CN(C)Cc1cnc2n1CCN(C(=O)NCc1ccccc1)CC2.O=C(O)C(F)(F)F  -3.612%
23. c1cnnc(N2CCCC2CNCc2ccsc2)c1 (stereo unspecified)  -3.279%
24. Cc1nc(CNCC2CCCN2c2cccnn2)cs1 (stereo unspecified)  -2.276%
25. CCCSCC(=O)N1CCN(c2ccc(C)cc2)CC1C (stereo unspecified)  -1.95%
26. COc1ccccc1OCC(=O)NS(=O)(=O)c1ccccc1F  -1.762%
27. CC(C)c1ncc2c(n1)CN(Cc1cccc(C#N)c1)CC2  -1.681%
28. CC(=O)Nc1ccc(CN2CCOC2=O)cc1  -1.092%
29. CCN(C(=O)Cc1ccc(NC(=O)NC2CC2)cc1)c1ccccc1  -0.9902%
30. Cc1cc(C)c(Cn2cncn2)cc1CN1CCC(CN)C1 (stereo unspecified)  -0.9295%
31. Cn1cc(CN2CCn3c(CNC(=O)c4cccn4C)cnc3C2)cn1.O=C(O)C(F)(F)F  -0.1323%
32. Cc1cc(C(=O)NCC2SCCc3ccccc32)no1 (stereo unspecified)  0.5755%
33. CC(C)N(C)Cc1cnc2n1CCN(C(=O)Cc1cccs1)C2C.O=C(O)C(F)(F)F (stereo unspecified)  0.7731%
34. CC(C)N(C)Cc1cnc2n1CCN(CCc1ccccc1)C2.O=C(O)C(F)(F)F.O=C(O)C(F)(F)F  1.323%
35. COCCN1CCCn2cnc(CN(C)C(C)C)c2C1.O=C(O)C(F)(F)F.O=C(O)C(F)(F)F  1.891%
36. Cc1cccc(N(CC(=O)N2CCCCC2)Cc2ccno2)c1  2.857%
37. CC(C)NC(=O)C[C@@H]1CCNC[C@@H]1Cc1cc(-c2ccccc2)on1  3.733%
38. CN(Cc1ccco1)Cc1cnc2n1CCN(S(C)(=O)=O)CC2.O=C(O)C(F)(F)F  3.882%
39. c1cnnc(N2CCCC2CNCCc2cccs2)c1 (stereo unspecified)  5.045%
40. Cc1noc(C)c1CNCC1CCCN1c1cccnn1 (stereo unspecified)  5.268%
41. Cc1cc(C(=O)N(C)Cc2ccccc2OCC(C)C)cc(=O)[nH]1  5.839%
42. Cc1ncc(CNCC2CCCN2c2cccnn2)s1 (stereo unspecified)  6.124%
43. COCCC1(CNC(=O)NCC2CCCN(C)C2)CCC1 (stereo unspecified)  8.648%
44. CC(C)(C)c1cnc(CNCC2CCCN2c2cccnn2)o1 (stereo unspecified)  10.11%
45. Cn1ccnc1CN1CCC2(CC(=O)N(c3cccc(F)c3)C2)C1.O=C(O)C(F)(F)F (stereo unspecified)  10.35%
46. Cc1cccc(C(=O)N(C)CC(=O)N2CCCC2)c1C  11.26%
47. O=C(Nc1cnccn1)[C@H]1COC[C@H]2CN(C3CCCC3)C[C@H]21.O=C(O)C(F)(F)F  12.06%
48. O=C(CNC(=O)C1CC1)NCc1ccc(Cl)s1  12.79%
49. CC(=O)Nc1ccc(/C=C/c2ncc(C(=O)O)s2)cc1  35.4%
50. Cc1ccc(CN2CCn3c(CNC(=O)c4cccn4C)cnc3C2)s1.O=C(O)C(F)(F)F  57.4%
51. Cc1ncccc1CNCC1CCCN1c1cccnn1 (stereo unspecified)  86.13%
52. Cc1ccc(CN2CCn3c(CN(C)C(C)C)cnc3C2)s1.O=C(O)C(F)(F)F.O=C(O)C(F)(F)F  102.4%
53. CC(C)N(C)Cc1cnc2n1CCN(Cc1ccc(F)cc1)C2.O=C(O)C(F)(F)F.O=C(O)C(F)(F)F  108.1%
54. c1cnnc(N2CCCC2CNCc2cccs2)c1 (stereo unspecified)  108.7%
55. Cc1ccc(CNCC2CCCN2c2cccnn2)s1 (stereo unspecified)  110.2%
56. CC(C)N(C)Cc1cnc2n1CCN(Cc1cccc(C#N)c1)C2  113.4%
57. CC(C)N(C)Cc1cnc2n1CCN(S(=O)(=O)c1ccccc1)C2.O=C(O)C(F)(F)F  114.3%
58. COCCN1CCn2c(CN(C)C(C)C)cnc2C1.O=C(O)C(F)(F)F.O=C(O)C(F)(F)F  115.3%
59. CC(C)N(C)Cc1cnc2n1CCN(Cc1cccc(F)c1)C2.O=C(O)C(F)(F)F.O=C(O)C(F)(F)F  118.2%
60. CC(C)(C)c1ncc(CNCC2CCCN2c2cccnn2)s1 (stereo unspecified)  130.1%
61. CC(C)N(C)Cc1cnc2n1CCN(Cc1ccco1)C2.O=C(O)C(F)(F)F.O=C(O)C(F)(F)F  165.9%
